In PubChem BioAssay (NCATS):
Inconclusive results are not listed. Activity calls are given as the source filed them. Calls come from the whole dose curve; as a rule, active = well fitted inhibition curve with a large enough effect; inconclusive = small, poorly fitted or top-dose-only effect; inactive = flat fitted curve, though single readings scatter.

test system: CRL-7250; experiment: qHTS assay to identify novel small-molecules to repurpose for Merkel cell carcinoma treatment (AID 1296009); settings: MCC and control cell lines, CellTiter-Glo viability, 72 h; at 44.8 µM (top of the series) unless noted; note: nearly all actives have a fitted effect of over 60% in size
Summary of the method: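 Luminescence from CellTiter-Glo, read 10 min after addition at room temperature, reported viability following a 72 hr, 37 degree celsius treatment with NPC or MIPE compounds in titration; values normalized to plate controls.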

SMILES | outcome
CC(=O)OCC(=O)[C@@]1(O)[C@H](OC(C)=O)C[C@H]2[C@@H]3CCC4=CC(=O)C=C[C@]4(C)[C@@]3(F)[C@@H](O)C[C@@]21C | inactive
CCS(=O)(=O)CCn1c([N+](=O)[O-])cnc1C | inactive
CC[N+](C)(CC)CCOC(=O)C1c2ccccc2Oc2ccccc21 | inactive
Cc1ccc(S(=O)(=O)NC(=O)NC2CCCCC2)cc1 | inactive
CCOc1ncc(F)c(=O)[nH]1 | inactive
COc1cc(O)cc(O)c1 | inactive
OC[C@H]1O[C@@H]2O[C@H]3[C@H](O)[C@@H](O)[C@@H](O[C@H]4[C@H](O)[C@@H](O)[C@@H](O[C@H]5[C@H](O)[C@@H](O)[C@@H](O[C@H]6[C@H](O)[C@@H](O)[C@@H](O[C@H]7[C@H](O)[C@@H](O)[C@@H](O[C@H]8[C@H](O)[C@@H](O)[C@@H](O[C@H]1[C@H](O)[C@H]2O)O[C@@H]8CO)O[C@@H]7CO)O[C@@H]6CO)O[C@@H]5CO)O[C@@H]4CO)O[C@@H]3CO | inactive
CN1CCN(C(=O)C2CCCCC2)CC1 | inactive
NC(=O)N[C@@H](CCC(=O)O)C(=O)O | inactive
NCCCNCCSP(=O)(O)O | inactive [at 9.27 µM]
NC(=O)N1c2ccccc2C=Cc2ccccc21 | inactive
O=C(CCCl)NCCc1ccccc1 | inactive
CCN1CCN(C(=O)N[C@@H](C(=O)N[C@@H]2C(=O)N3[C@@H]2SC(C)(C)[C@H]3C(=O)O)c2ccccc2)C(=O)C1=O | inactive
O=C1NCC2(CCN(CCc3ccccc3)CC2)O1 | inactive
NCCCC[C@H](N[C@@H](CCc1ccccc1)C(=O)O)C(=O)N1CCC[C@H]1C(=O)O | inactive
CCC(Cc1c(I)cc(I)c(N)c1I)C(=O)O (configuration not stated) | inactive
NS(=O)(=O)c1cc2c(cc1Cl)NC(C(Cl)Cl)NS2(=O)=O (configuration not stated) | inactive
FC(F)(F)c1ccccc1-n1ccnc1 | inactive
Cc1onc(-c2c(Cl)cccc2Cl)c1C(=O)Cl | inactive

SMILES | outcome
CCOC(=O)O[C@]1(C(=O)OCCl)CC[C@H]2[C@@H]3CCC4=CC(=O)C=C[C@]4(C)[C@H]3[C@@H](O)C[C@@]21C | inactive
CC(C)(Oc1ccc(C2CC2(Cl)Cl)cc1)C(=O)O (configuration not stated) | inactive [at 92 µM]
CCn1cc(C(=O)O)c(=O)c2cc(F)c(N3CCNC(C)C3)c(F)c21 (configuration not stated) | inactive
Nc1c[n+](N2CCOCC2)no1 | inactive
CCN1CCC[C@H]1CNC(=O)c1c(O)c(Cl)cc(Cl)c1OC | inactive
NC(=O)NC1N=C([O][Al])NC1=O (configuration not stated) | inactive
CC(=O)CC/C=C(\C)CC/C=C(\C)CC/C=C(\C)CCC=C(C)C | inactive
CCCCOCCOC(=O)c1cccnc1 | inactive
CCCCN(CCCC)CCCOC(=O)c1ccc(N)cc1 | inactive
Cc1c(C(=O)NCCO)[n+](=O)c2ccccc2n1[O-] | inactive
CCCCCCCCCCCCCCCCCC(=O)OCC(O)CO (configuration not stated) | inactive
O=C(O)CCCC[C@@H]1SC[C@@H]2NC(=O)N[C@@H]21 | inactive
CC(C)NCC(O)c1ccc(NS(C)(=O)=O)cc1 (configuration not stated) | inactive
NS(=O)(=O)c1cc(C(=O)NN2C[C@H]3[C@H]4CCC(C4)[C@H]3C2)ccc1Cl | inactive
CCC1=C(C)CN(C(=O)NCCc2ccc(S(=O)(=O)NC(=O)NC3CCC(C)CC3)cc2)C1=O (configuration not stated) | inactive
CCC[C@@H]1C[C@@H](C(=O)N[C@@H]([C@H]2O[C@H](SC)[C@H](O)[C@@H](O)[C@H]2O)[C@@H](C)O)N(C)C1 | inactive
CCCCCCCCCCCCCCCC(=O)NCCO | inactive
CC(C)(C)NCC(O)COc1cccc2c1C[C@H](O)[C@H](O)C2 (some centres not stated) | inactive
